Compounds with a hit are over-represented: about 0.28% of the library has one in this group of screens.
hcGAS inh – Primary biochemical luminescence assay for human cyclic GMP-AMP synthase inhibitors | recombinant h-cGAS, ATP depletion, Kinase-Glo luminescence | inhibition, % at 12.5 µM | 290,000 compounds, 0.081% hits | AID 1259398, 2018
Target sequence (Q8N884 whole entry, looked up): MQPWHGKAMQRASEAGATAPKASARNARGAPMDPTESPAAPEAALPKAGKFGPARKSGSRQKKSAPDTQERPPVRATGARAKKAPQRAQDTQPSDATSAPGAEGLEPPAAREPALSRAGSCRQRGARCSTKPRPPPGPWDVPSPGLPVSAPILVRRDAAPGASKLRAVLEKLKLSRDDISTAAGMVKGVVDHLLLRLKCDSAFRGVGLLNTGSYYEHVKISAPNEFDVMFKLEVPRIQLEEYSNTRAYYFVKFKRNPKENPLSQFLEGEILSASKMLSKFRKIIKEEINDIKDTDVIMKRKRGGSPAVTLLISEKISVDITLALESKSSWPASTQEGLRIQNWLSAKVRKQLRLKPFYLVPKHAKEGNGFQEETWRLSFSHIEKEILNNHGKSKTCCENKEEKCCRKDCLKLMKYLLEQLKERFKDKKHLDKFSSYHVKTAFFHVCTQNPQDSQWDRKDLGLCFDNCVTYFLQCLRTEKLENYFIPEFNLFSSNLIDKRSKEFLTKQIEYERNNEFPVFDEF
mcGAS lum – cyclic GMP-AMP synthase inhibitors, mouse, primary biochemical chemiluminescence. inhibition, % at 12.5 µM. recombinant cGAS, Kinase-Glo ATP depletion luminescence. Q8C6L5. 160,000 compounds, 0.15% hits
NPYLR7 ag – agonists of mosquito NPYLR7 receptor, primary screen, cell-based, Aedes aegypti, calcium fluorescence, mosquito biting behavior; Aedes aegypti neuropeptide Y-like receptor 7 (NPYLR7); HEK293T NPYLR7/Galpha15, GCaMP6s calcium fluorescence; activation, % at 10 µM; 270,000 compounds, 0.15% hits; AID 1259423, 2018; in the data active = activation above about 40%
Of the large screens only hits and unclear results are named; the others gave an inactive call. Cut-off read from the data, not from the text of the source, unless noted: active = inhibition above about 40%; inactive = the rest.

O=S(=O)(c1cc(F)ccc1F)N1CCN(CCOC(c2ccccc2)c2cccc(C(F)(F)F)c2)CC1 (stereo not given)	none
CC[C@@]1(O)C[C@H](O[C@H]2C[C@H](N(C)C)[C@H](O)[C@H](C)O2)c2c(cc3c(c2O)C(=O)c2c(O)cccc2C3=O)[C@H]1C(=O)OC	hcGAS inh 72 (no result: mcGAS lum)
C(CCC1CCCO1)CNC1CSCCSC1 (stereo not given)	none
CCNC(=O)[C@H]1O[C@@H](n2cnc3c(N)ncnc32)C(O)[C@H]1O (stereo not given in full)	NPYLR7 ag 191
O=[N+]([O-])c1cc(S(=O)(=O)N2CCN(CCOC(c3ccccc3)c3ccc(F)c(F)c3)CC2)ccc1Cl (stereo not given)	none
CC(=O)O.CC(=O)O.[Cd]	hcGAS inh 74 (no result: mcGAS lum)
CNC(=S)P1(=O)N(Cc2ccccc2)C(=O)c2ccccc2N1CC(=O)OC (stereo not given)	none (no result: mcGAS lum)
CC[C@@]1(O)C[C@H](O)c2c(cc3c(c2O)C(=O)c2c(O)ccc(O)c2C3=O)[C@H]1C(=O)OC	none (no result: mcGAS lum)
CC(C)C1OC2OC(=N)C(C#N)(C2(C)C)C1(C#N)C#N (stereo not given)	none (no result: mcGAS lum)
O=C(NC1CCC1)c1nn(Cc2ccc(OCc3ccccc3)cc2)c2ccccc12	none
O=C(Cc1cccc(F)c1)N1CCN(Cc2cccc(-c3noc(-c4ccccc4)n3)c2)CC1	none (no result: NPYLR7 ag)
N#Cc1c(O)c(Cl)c(Cl)c(C#N)c1Cl	mcGAS lum 55
N=C1C(NO)=NC(c2ccccc2)N1O (stereo not given)	none (no result: mcGAS lum)
O=C1NC(=O)N(Cc2ccccc2)C(=O)/C1=C\c1ccco1	mcGAS lum 44
c1ccc2c(c1)ncn2C1CCCNC1 (stereo not given)	none (no result: mcGAS lum)
O=C(O)c1cccc(S(=O)(=O)N(CCS(=O)(=O)F)CCS(=O)(=O)F)c1	none
O=C1NC(=O)N(Cc2ccccc2)C(=O)C1=Cc1ccco1	none (no result: mcGAS lum)
CCN1CCC(n2nccc2N)CC1	none (no result: mcGAS lum)
COc1ccc(N(CC(O)CN2CCNCC2)S(=O)(=O)c2ccc(C)cc2)cc1 (stereo not given)	none
CC[C@@]1(O)C[C@H](O[C@H]2C[C@H](N(C)C)[C@H](O)[C@H](C)O2)c2c(cc3c(c2O)C(=O)c2c(O)ccc(O)c2C3=O)[C@H]1C(=O)OC	hcGAS inh 44 (no result: mcGAS lum)
O=C(c1cnc2cccnn12)N1C[C@H](c2ccccc2)[C@@H]2[C@H]1C1CCN2CC1	none (no result: mcGAS lum, NPYLR7 ag)
CC(=O)N1CN(C(C)=O)CN(C(C)=O)C1	none (no result: mcGAS lum)
O=C1C=C2C(=CCOC2O)O1 (stereo not given)	hcGAS inh 88, mcGAS lum 106 (no result: NPYLR7 ag)
CON(C)C(=O)c1c2c(nc3ccccc13)CCN(C)C2	none (no result: mcGAS lum)
Cc1ccccc1N1C(=O)/C(=C/c2ccco2)C(=O)NC1=S	hcGAS inh 41, mcGAS lum 86
CNC(=O)Oc1c(Br)cc2sc(=O)oc2c1Br	mcGAS lum 98
Cc1cc(C)cc(N2C(=O)NC(=O)/C(=C\c3ccco3)C2=O)c1	none
c1cc2c(c(-c3cnccn3)c1)CCNC2	none (no result: mcGAS lum)
O=C1NC(=O)C2=Cc3ccc(O)cc3OC2(O)N1 (stereo not given)	NPYLR7 ag 193
CN(C)CP(=O)(O)CN(C)C	none (no result: mcGAS lum)

From PubChem
